In PubChem BioAssay AID623911 (Vanderbilt High Throughput Screening Facility, 2012):
Among all 2,100 compounds or so, about 770 (37%) were called active. This is one part of the list. Values without a mark were called inactive.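 How the source made its calls: active means by-eye trace score of 1 for enhancers or -1 for inhibitors, so actives lie on both sides (some results past the limit were not filed as active); inactive means score 0, or 3 fluorescent, or 4 baseline rise.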

What follows are compounds tested against G protein-activated inward rectifier potassium channel 2 (Homo sapiens) + G protein-activated inward rectifier potassium channel 1 (Homo sapiens) (UniProt P48051+P48549) (assay: GIRK1/2 thallium flux modulators, retest, confirmation, cell-based, HEK293 rmGlu8/hGIRK1/2, FluoZin-2 (AID 623911)). Conditions: HEK293 rmGlu8/hGIRK1/2, thallium flux FluoZin-2; actives lie on both sides; glutamate co-added at its EC20 level.
Sequence of G protein-activated inward rectifier potassium channel 2 (Homo sapiens) + G protein-activated inward rectifier potassium channel 1 (Homo sapiens) (P48051 whole entry, looked up): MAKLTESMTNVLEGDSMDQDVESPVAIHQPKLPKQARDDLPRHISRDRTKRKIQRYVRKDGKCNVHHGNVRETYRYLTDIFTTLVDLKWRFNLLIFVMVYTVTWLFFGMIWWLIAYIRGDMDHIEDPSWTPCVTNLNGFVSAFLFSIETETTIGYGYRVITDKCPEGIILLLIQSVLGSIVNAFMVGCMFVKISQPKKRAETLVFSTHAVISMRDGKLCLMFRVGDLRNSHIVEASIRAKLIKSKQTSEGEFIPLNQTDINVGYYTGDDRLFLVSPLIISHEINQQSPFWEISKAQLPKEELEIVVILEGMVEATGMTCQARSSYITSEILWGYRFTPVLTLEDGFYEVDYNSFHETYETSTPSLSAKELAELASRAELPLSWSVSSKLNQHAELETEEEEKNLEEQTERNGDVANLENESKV
Sequence of G protein-activated inward rectifier potassium channel 2 (Homo sapiens) + G protein-activated inward rectifier potassium channel 1 (Homo sapiens) (P48549 whole entry, looked up): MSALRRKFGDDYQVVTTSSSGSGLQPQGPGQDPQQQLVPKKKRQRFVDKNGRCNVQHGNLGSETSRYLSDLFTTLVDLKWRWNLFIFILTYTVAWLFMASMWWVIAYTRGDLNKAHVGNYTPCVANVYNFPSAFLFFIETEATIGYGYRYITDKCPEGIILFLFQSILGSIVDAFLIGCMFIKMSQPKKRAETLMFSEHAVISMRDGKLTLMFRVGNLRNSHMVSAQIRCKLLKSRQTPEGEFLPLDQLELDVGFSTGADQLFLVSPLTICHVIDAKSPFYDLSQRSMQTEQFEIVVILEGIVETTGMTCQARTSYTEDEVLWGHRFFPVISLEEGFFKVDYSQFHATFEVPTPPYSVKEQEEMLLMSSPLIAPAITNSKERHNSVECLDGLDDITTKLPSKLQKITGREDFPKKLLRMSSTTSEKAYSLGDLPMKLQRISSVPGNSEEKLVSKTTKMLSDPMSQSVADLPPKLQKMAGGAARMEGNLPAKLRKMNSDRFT

| SMILES | manual score |
| --- | --- |
| CCn1nc(C(=O)OCC(=O)c2c[nH]c3ccccc23)c2ccccc2c1=O | 0 |
| CC(C)NC(=O)/C(=C/c1ccco1)c1ccccc1 | 0 |
| O=C(NC(=S)Nc1ccccn1)c1ccco1 | 1 (active) |
| O=C(CN1C(=O)c2cccc3cccc(c23)C1=O)N1CCN(c2ccccn2)CC1 | 3 |
| CC1(C)CC(=O)C2=C(C1)NC(SCC(=O)Nc1ccccc1)=C(C#N)C2c1ccco1 (stereo unspecified) | 0 |
| Cc1ccc(NC(=O)COn2nnc3ccc(S(=O)(=O)N(C)C)cc32)cc1F | 0 |
| Cc1c(C(=O)N2CCc3ccccc32)oc2c1C(=O)CC(C)(C)C2 | 0 |
| CC(C)(C)C(=O)Nc1nc2c(s1)COc1ccccc1-2 | -0.5 |
| C=CCNC(=O)C1CC(=O)N(c2ccc(OCC(=O)Nc3ccccc3)cc2)C1 (stereo unspecified) | 0 |
| O=[n+]1cc(-c2ccccc2)n([O-])c2c1CCC2 | 0 |
| O=C(Oc1c(Cl)cc(Cl)c2cccnc12)c1ccco1 | 1 (active) |
| O=C(NNC(=O)c1cccnc1SCc1cccc([N+](=O)[O-])c1)c1ccccn1 | 0 |
| O=C(c1cc(-c2ccccc2)on1)N1CCCC1 | 0 |
| C=CCn1c(SCC(=O)Nc2sccc2C(N)=O)nc2ccc(Cl)cc2c1=O | 0 |
| COc1cccc(-n2c(SCC(=O)NCCC3=CCCCC3)nc3n[nH]c(C)c3c2=N)c1 | -0.5 |
| O=C1c2ccccc2NC(c2ccc(-c3ccc(Br)cc3)o2)N1O (stereo unspecified) | 0.5 |
| O=C(NC(=S)Nn1cnc2c(cnn2-c2ccccc2)c1=O)c1ccc(Oc2ccccc2)cc1 | 0 |
| O=c1c2cc(F)ccc2[nH]c(=S)n1CCCN1CCOCC1 | 0 |
| CCCc1ccc(C(=O)N2CCN(c3ccccc3OCC)CC2)cc1 | -1 (active) |
| O=C(Nc1nnc(-c2ccc(Cl)cc2)o1)c1ccc(N2C(=O)CCC2=O)cc1 | 0 |
| CC(Sc1nnnn1C)C(=O)Nc1ccc(Oc2ccccc2)cc1 (stereo unspecified) | 1 (active) |
| COC(=O)c1ccccc1NC(=S)NC(=O)c1ccc(C)cc1 | 1 (active) |

| SMILES | manual score |
| --- | --- |
| S=C(Nc1ccccc1Cl)Nc1ccc(Cl)cc1Cl | 1 (active) |
| Cc1ccc(CSc2nc3ccncc3[nH]2)cc1 | 0 |
| Cc1cc(C)c2c(c1)/C(=N/NC(=S)Nc1ccc(F)cc1)CCC2 | 0 |
| Fc1ccccc1CNC(=S)Nc1ccc(Cl)cc1 | 1 (active) |
| Cc1ccc(OCC(=O)NNC(=O)C(=O)NC(C)(C)C)cc1 | 1 (active) |
| Cc1ccc(-n2c(CSc3nc(C)cc(C)n3)nnc2SCC(=O)NCc2ccco2)cc1 | 0 |
| S=c1[nH]ccn1-c1cccc(Cl)c1 | 0 |
| OC(CN1C2=NCCCN2c2ccccc21)c1ccc(Br)cc1 (stereo unspecified) | -1 (active) |
| CC1=NN(/C(=N\c2nnc(C)s2)Nc2ccccc2)[C@H](c2cccc3ccccc23)S1 | 0 |
| CCCCCCCC1CC(CSc2ncn[nH]2)OC1=O (stereo unspecified) | 0 |
| CC1CCN(c2ccccc2NC(=S)NC(=O)c2ccco2)CC1 | 0 |
| CCN(CC)C(=O)CN(c1ccc2c(c1)OCO2)S(C)(=O)=O | 0 |
| COC(=O)c1ccc(NS(=O)(=O)c2ccc(SC)cc2)cc1 | 0 |
| COc1ccc(C2c3ccc4ccccc4c3Oc3ncn(CCN4CCOCC4)c(=N)c32)cc1 (stereo unspecified) | -1 (active) |
| Cc1ccc2nc(NC(=S)NC(=O)c3cccs3)sc2c1 | 0 |
| O=C(NC(=S)Nc1cccc(Cl)c1N1CCCC1)c1ccc(-c2cccc([N+](=O)[O-])c2)o1 | 0 |
| CC(=O)Nc1ccc(C(=O)CSc2nc3ccc(C)cc3[nH]2)cc1 | 0 |
| CSc1cccc(NC(=O)COc2ccccc2)c1 | 1 (active) |
| CC(=O)c1c(C)[nH]c(C(=O)CSc2ncnc3sc(-c4ccccc4)cc23)c1C | 1 (active) |
| O=C(Nn1c(C2CCCCC2)nc2ccccc2c1=O)c1ccc([N+](=O)[O-])cc1Cl | 0 |
| CCSc1ccccc1C(=O)Nc1cccnc1 | 0 |
| COc1ccc(N2CCN(c3nc4c(c(=O)n(C)c(=O)n4C)n3Cc3ccccc3)CC2)cc1 | -1 (active) |

| SMILES | manual score |
| --- | --- |
| O=C(COC(=O)c1cccc(N2C(=O)c3ccccc3C2=O)c1)Nc1ccccc1 | 0 |
| Cc1ccc2cccc(NC(=S)NC(=O)c3ccn(C)n3)c2n1 | 0 |
| Cc1cc(C)c(-n2c(C)cc(/C=C3/NC(=O)NC3=O)c2C)c(C)c1 | -1 (active) |
| Cc1c(Cl)cccc1NC(=S)/C(=C(\[O-])c1ccc(Cl)s1)[n+]1ccccc1 | 0 |
| Cc1nc2ccccn2c1-c1csc(NCc2ccco2)n1 | -1 (active) |
| CC1(C)Cc2ccccc2-c2nnc(SCC(=O)Nc3nc4ccccc4s3)n21 | 0 |
| CCNc1nnc(-c2ccc(C)cc2)o1 | -0.5 |
| COC(=O)[C@H]1CCCN1C(=O)Nc1cccc(Oc2c(F)c(F)c(F)c(F)c2F)c1 | 0 |
| Cc1c(N2C(=O)CS/C2=N\N=C\c2ccccc2O)c(=O)n(-c2ccccc2)n1C | 0 |
| CC(C)Cc1nnc(NC(=O)CSc2nc(=O)cc(N)n2-c2ccccc2)s1 | 0 |
| CCOc1ccc(-c2nc(-c3ccc(OC)cc3)no2)cc1OCC | 0 |
| Cc1cccc(S(=O)(=O)NC(Cc2c[nH]c3ccccc23)C(=O)O)c1 (stereo unspecified) | 0 |
| S=c1[nH]nc(-c2ccco2)n1/N=C/c1cccc(Cl)c1Cl | 0 |
| Cc1c(C)[n+](=O)c2c(n1[O-])CCC2 | 0 |
| COc1ccc(C(=O)CC(=O)C(=O)NCCc2cccc(C)c2)cc1 | 0.5 |
| CN(C)S(=O)(=O)c1cccc(NC(=S)Nc2ccc(Cl)cc2Cl)c1 | 1 (active) |
| Cc1ccc(C)c(NC(=S)NNC(=O)c2cc3c(s2)CCC(C)C3)c1 (stereo unspecified) | 1 (active) |
| Cc1sc2ncnc(SCc3ccco3)c2c1C | 0 |
| CCCC1=C(C(=O)OCC)C(c2ccc(F)cc2)n2ncnc2N1 (stereo unspecified) | 0 |
| COCCN=c1scc(-c2cccs2)n1/N=C/c1ccc(O)c(O)c1O | 0 |
| COc1cccc(C(=O)NC(=S)Nc2ccc([N+](=O)[O-])cc2C)c1 | 0 |
| COc1ccc(CNC(=O)C(C#N)c2nc3ccccc3nc2N2CCCC2)cc1 (stereo unspecified) | 3 |

| SMILES | manual score |
| --- | --- |
| CC(C)CC(=O)Nc1cccc2c1C(=O)N(c1ccccc1)C2=O | -0.5 |
| Oc1[nH]c2ccccc2c1N=Nc1nc2ccccc2s1 | 1 (active) |
| COc1ccccc1C(=O)N1c2ccccc2Sc2ccccc21 | -1 (active) |
| Fc1cccc2sc(Nc3nc4cc5c(cc4s3)OCO5)nc12 | 0 |
| Cc1ccc(NC(=O)c2cc(NC(=O)CCC(=O)O)ccc2N2CCCCC2)cc1 | 0 |
| Cc1cccc(NC(=S)NC(=O)c2ccco2)n1 | 1 (active) |
| O=C(NC(=S)Nc1ccc(N2CCOCC2)cc1)c1cccc(Cl)c1 | 0.5 |
| Cc1ccccc1CNS(=O)(=O)c1ccc2c(c1)OCCO2 | -1 (active) |
| CCOC(=O)c1c(-c2ccc(C)o2)csc1NC(=S)NC(=O)N(C)C | 1 (active) |
| CCN(CC)c1nc(C)nc2c1cnn2CCc1ccccc1 | 0 |
| COc1cc(OC)cc(C(=O)NC(=S)N2CCN(c3ccc(C(F)(F)F)cc3[N+](=O)[O-])CC2)c1 | 1 (active) |
| COc1ccc(OC)c(-c2c3cc(O)c(=O)cc-3oc3cc(O)c(O)cc23)c1 | 0 |
| Cn1cccc1CNC1CCCC1 | 0 |
| COC(=O)c1c(NC(=O)Cc2cccs2)sc(C(=O)NC2CCCCC2)c1C | 0 |
| O=C(NC(=S)Nc1ccc(N2CCOCC2)c(Cl)c1)c1cncc(Br)c1 | 1 (active) |
| Cc1ccc(-c2nnn(CC(=O)N3CCCCC3)n2)c(-n2cnnn2)c1 | 0 |
| COC(=O)c1onc(C(=O)c2ccccc2)c1C(=O)OC | -1 (active) |
| Cc1ccc(/C=N\NC(=O)c2cc([N+](=O)[O-])cc([N+](=O)[O-])c2)o1 | 0 |
| Cc1ccc2c(Cl)cc(Cl)c(OCC(=O)NCc3ccco3)c2n1 | 1 (active) |
| O=C(Nc1ccc2oc(-c3ccncc3)nc2c1)c1c(F)c(F)c(F)c(F)c1F | 0 |
| C=C(C)CNC(=S)Nc1cccc2cnccc12 | 0 |
| O=C(CN1CCOCC1)Nc1ccc(C2CCCCC2)cc1 | 1 (active) |

| SMILES | manual score |
| --- | --- |
| O=c1c2ccccc2nc(-c2cccc(Cl)c2)n1O | 1 (active) |
| O=C(COc1ccc(Br)cc1Cl)NC(=S)N1CCc2ccccc21 | 0.5 |
| CC1CC(C)CN(Cc2nc(N)nc(Nc3ccc4ccccc4c3)n2)C1 (stereo unspecified) | 0 |
| CCc1cccc(NC(=O)NC2CCCCC2)c1 | 0.5 |
| Cc1ccc(NC(=O)COC(=O)CCC(=O)c2ccc(Cl)cc2)cc1S(=O)(=O)N(C)C | 1 (active) |
| O=C(CSc1nc(-c2ccc(F)cc2)cs1)N1CCOCC1 | 0 |
| COc1ccc(CN(CCC#N)C(=S)NC(=O)c2ccccc2)cc1 | 1 (active) |
| C=CCn1c(O)c(N=NC(=O)OC(C)(C)C)c2ccccc21 | 1 (active) |
| CCCCCn1nc(-c2ccccc2)c2nc3ccccc3nc21 | 3 |
| O=C(COC(=O)C1CC2C=CC1C2)Nc1ccc2c(c1)OC(F)(F)O2 (stereo unspecified) | 0 |
| CC(C)CCNC(=O)C(C)N(Cc1ccc(F)cc1)C(=O)c1ccc(CN2CCCCC2)o1 (stereo unspecified) | -1 (active) |
| CN(C)CCNC(=O)c1cc2c(s1)-c1ccccc1OC2 | 0 |
| CCOC(=O)CSc1nc2ccc(Nc3nc(N4CCOCC4)nc(N4CCOCC4)n3)cc2s1 | 0 |
| CC(C)CNC(=S)NC(=O)c1ccc(F)cc1 | 1 (active) |
| CCCCNC(=S)NC(=O)c1ccc([N+](=O)[O-])cc1 | 1 (active) |
| COc1cc(OC)c(NC(=O)CCNC(=O)Cn2cnc3ccccc3c2=O)cc1Cl | 0 |
| CC1CCN(c2c([N+](=O)[O-])c(=O)oc3ccccc23)CC1 | 0 |
| O=C(/C=C/c1ccccc1)NC(NC(=S)Nc1cccc(O)c1)C(Cl)(Cl)Cl (stereo unspecified) | 3 |
